# Paper PMC4931317
# Biological target: U3 small nucleolar RNA-associated protein 4 (UniProt Q06679)
# Assay: cross-link between two proteins
# Sequence of U3 small nucleolar RNA-associated protein 4 (Q06679 whole entry): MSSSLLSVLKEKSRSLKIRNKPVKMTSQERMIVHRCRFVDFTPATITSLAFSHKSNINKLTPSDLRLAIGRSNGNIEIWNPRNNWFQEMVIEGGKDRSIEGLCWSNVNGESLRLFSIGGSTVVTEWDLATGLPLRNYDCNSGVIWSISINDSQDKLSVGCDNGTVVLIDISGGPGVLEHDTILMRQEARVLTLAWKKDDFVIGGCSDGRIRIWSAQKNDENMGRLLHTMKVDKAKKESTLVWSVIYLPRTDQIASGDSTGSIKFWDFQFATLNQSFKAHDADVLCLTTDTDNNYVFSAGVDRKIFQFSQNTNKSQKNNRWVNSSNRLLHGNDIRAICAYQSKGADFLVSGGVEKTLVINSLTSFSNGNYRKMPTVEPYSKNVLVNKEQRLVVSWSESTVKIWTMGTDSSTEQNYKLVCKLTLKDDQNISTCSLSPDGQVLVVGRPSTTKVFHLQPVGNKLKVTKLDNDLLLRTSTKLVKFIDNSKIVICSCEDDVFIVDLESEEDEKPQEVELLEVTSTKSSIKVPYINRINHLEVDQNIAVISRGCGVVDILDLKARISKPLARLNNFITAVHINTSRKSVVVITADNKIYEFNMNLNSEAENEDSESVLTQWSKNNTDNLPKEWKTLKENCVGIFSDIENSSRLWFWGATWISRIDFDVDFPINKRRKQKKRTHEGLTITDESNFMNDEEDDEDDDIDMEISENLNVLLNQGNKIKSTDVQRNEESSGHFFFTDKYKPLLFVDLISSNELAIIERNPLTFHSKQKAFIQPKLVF
substance,measurement,value
"U3 small nucleolar RNA-associated protein 8, P53276",listed as a hit,yes
